PubChem BioAssay (NCI)
Where “and” joins values, the source holds several entries; their conditions need not be identical. Equal values may be shown once. About 83,000 compounds went through this panel and 20% of them were active in at least one assay; those are over-represented in the sample as a whole.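 Percent growth is the endpoint: 0 to 100 indicates growth inhibition (40 means 60% inhibition), 0 means no net growth, and negative values indicate cell death.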 Calls of active or inactive are those of the source. The calls were made as follows: active = growth percent below 10; inactive = the rest.

What was measured:
Assay in all cases: NCI-60 one-dose screen, 48 h (100 = growth as untreated, 0 = no growth, -100 = all killed)
Settings in all cases: 10 µM unless noted
SK-MEL-2 melanoma = test system: SK-MEL-2 melanoma
EKVX NSCLC = test system: EKVX NSCLC
SN12C renal = test system: SN12C renal
UO-31 renal = test system: UO-31 renal
TK-10 renal = test system: TK-10 renal
ACHN renal = test system: ACHN renal
CAKI-1 renal = test system: CAKI-1 renal
A498 renal = test system: A498 renal
CCRF-CEM leukemia = test system: CCRF-CEM leukemia
MOLT-4 leukemia = test system: MOLT-4 leukemia

Measured: growth

N#Cc1c(-c2ccc(Br)cc2)cc(-c2c[nH]c3ccccc23)nc1N
inactive: SK-MEL-2 melanoma 39.6% | EKVX NSCLC 51.6% | SN12C renal 66.3% | UO-31 renal 43.6% | TK-10 renal 96.8% | ACHN renal 57.4% | CAKI-1 renal 30.9% | A498 renal 63.7% | CCRF-CEM leukemia 34.1%

COc1ccc(NC(=O)CCCCCCNC(=O)C(O)(O)C(F)(F)F)cc1
inactive: SK-MEL-2 melanoma 12.7% | EKVX NSCLC 61.7% | SN12C renal 59.9% | UO-31 renal 37.7% | ACHN renal 20.2% | CAKI-1 renal 26% | A498 renal 41.8% | CCRF-CEM leukemia 26.2% | MOLT-4 leukemia 21%
active: TK-10 renal 6.59%

O=C(/C=C/c1cccc(F)c1)c1cccc(OCCCCOc2cccc(C(=O)/C=C/c3cccc(F)c3)c2)c1
inactive: SK-MEL-2 melanoma 101% | EKVX NSCLC 99% | SN12C renal 95.2% | UO-31 renal 96% | TK-10 renal 100% | ACHN renal 100% | CAKI-1 renal 99.1% | A498 renal 110% | CCRF-CEM leukemia 102%

COc1ccc(N2CCN(C3=C(Cl)C(=O)c4ncccc4C3=O)CC2)cc1
inactive: SK-MEL-2 melanoma 95.1% | EKVX NSCLC 99.9% | SN12C renal 84.7% | UO-31 renal 19.2% | TK-10 renal 99.6% | CAKI-1 renal 32.3% | A498 renal 103%
active: ACHN renal -18.7% | CCRF-CEM leukemia 6.79% | MOLT-4 leukemia 4.55%

O=C(Nc1cc(C(F)(F)F)cc(C(F)(F)F)c1)Nc1ccc2oc(=O)ccc2c1
active: SK-MEL-2 melanoma -18.5% | EKVX NSCLC 9.09% | SN12C renal -7.21% | UO-31 renal 1.64% | ACHN renal -3.53% | CAKI-1 renal 1.47% | A498 renal -1.96%
inactive: TK-10 renal 16.1% | CCRF-CEM leukemia 17.5%

Cc1cc(=O)oc2cc(OCCCOc3ccc(/C=C/C(=O)Nc4ccc(Br)cc4)cc3)ccc12
inactive: SK-MEL-2 melanoma 91.1% | EKVX NSCLC 91.6% | SN12C renal 89.9% | UO-31 renal 82.3% | TK-10 renal 78.9% | ACHN renal 46.7% | CAKI-1 renal 104% | A498 renal 82.9% | CCRF-CEM leukemia 83.6%

c1ccc(-c2cn3c(-c4c[nH]c5ccccc45)csc3n2)cc1
inactive: SK-MEL-2 melanoma 77.4% | EKVX NSCLC 72% | SN12C renal 53.6% | UO-31 renal 73% | TK-10 renal 148% | ACHN renal 91.8% | CAKI-1 renal 77.9% | A498 renal 79.3% | CCRF-CEM leukemia 53% | MOLT-4 leukemia 66.9%

COc1cc(-c2nc(-c3ccccc3)[nH]c2-c2ccnc(NCCCNS(=O)(=O)c3ccc(C(F)(F)F)cc3)n2)ccc1Cl
6.64% (active) and 21.7% (inactive): CCRF-CEM leukemia
inactive: SK-MEL-2 melanoma 74.8% and 43.8% | EKVX NSCLC 30% and 44.9% | SN12C renal 49.4% and 49.5% | UO-31 renal 46.5% and 35.4% | TK-10 renal 79.1% and 61.2% | ACHN renal 33.3% and 32.6% | CAKI-1 renal 31.2% and 35.4% | A498 renal 40% and 64.3%

C(=N\Nc1nc(N/N=C/c2ccc3c(c2)OCO3)nc(N2CCCCC2)n1)/c1ccc2c(c1)OCO2
inactive: SK-MEL-2 melanoma 103% | EKVX NSCLC 93.7% | SN12C renal 79.7% | UO-31 renal 74.4% | TK-10 renal 121% | ACHN renal 94.9% | CAKI-1 renal 98.9% | A498 renal 51.7% | CCRF-CEM leukemia 20.4%

Clc1ccc2[nH]cc(-c3cncn3CCc3ccc4c(c3)OCO4)c2c1
inactive: SK-MEL-2 melanoma 86.4% | EKVX NSCLC 48% | SN12C renal 77% | UO-31 renal 51.9% | TK-10 renal 96.9% | ACHN renal 78.4% | CAKI-1 renal 35.6% | A498 renal 56.3% | CCRF-CEM leukemia 64.2% | MOLT-4 leukemia 60.4%

CS(=O)(=O)c1ccc(/C(=N/N=C(N)N)c2ccc(F)cc2)cc1
inactive: SK-MEL-2 melanoma 97.2% | EKVX NSCLC 85.3% | SN12C renal 106% | UO-31 renal 92.7% | TK-10 renal 92% | ACHN renal 98% | CAKI-1 renal 51.4% | A498 renal 88.8% | CCRF-CEM leukemia 74.9%

O=C(CSc1cc[n+](CCCCO)c2ccccc12)n1ccc2ccccc21
inactive: SK-MEL-2 melanoma 111% | EKVX NSCLC 89.3% | SN12C renal 103% | UO-31 renal 63.6% | TK-10 renal 155% | ACHN renal 96.4% | CAKI-1 renal 81.9% | A498 renal 114% | CCRF-CEM leukemia 107% | MOLT-4 leukemia 95.8%

CC(Nc1ncnc2ccc(-c3cnc4cnccn34)cc12)c1ccccc1 (stereo not drawn)
inactive: SK-MEL-2 melanoma 64% | EKVX NSCLC 30.4% | SN12C renal 51.9% | UO-31 renal 15.7% | TK-10 renal 20.9% | ACHN renal 22.8% | CAKI-1 renal 27.6% | A498 renal 65.3% | CCRF-CEM leukemia 61.1% | MOLT-4 leukemia 37.5%

Cc1csc(/N=C(N)/N=C(\N)c2cccc(Br)c2)n1
inactive: SK-MEL-2 melanoma 101% | EKVX NSCLC 88.9% | SN12C renal 90.7% | UO-31 renal 86.4% | TK-10 renal 149% | ACHN renal 97.7% | CAKI-1 renal 85.7% | A498 renal 81.5% | CCRF-CEM leukemia 98.6% | MOLT-4 leukemia 96.5%

C[C@@H]1OCC2(CCN(c3cnc(C(=O)Nc4cc(F)cc5cccnc45)cn3)CC2)[C@@H]1N
inactive: SK-MEL-2 melanoma 97.9% | EKVX NSCLC 78.2% | SN12C renal 59.6% | UO-31 renal 41.1% | TK-10 renal 90.8% | ACHN renal 31.8% | CAKI-1 renal 45.8% | A498 renal 71.9% | CCRF-CEM leukemia 15.7% | MOLT-4 leukemia 20.8%

CN1CCN(Cc2ccc(NC(=O)c3cncc(C#Cc4cnc5ccc(O[C@@H]6CCOC6)nn45)c3)cc2C(F)(F)F)CC1
active: SK-MEL-2 melanoma -78.3% | EKVX NSCLC -85.8% | SN12C renal -77.4% | UO-31 renal -91.8% | TK-10 renal -83.5% | ACHN renal -100% | CAKI-1 renal -96.8% | A498 renal -94.7% | CCRF-CEM leukemia -15.8% | MOLT-4 leukemia -26%

CN1CCN(Cc2ccc(/C=N/Nc3ccnc4cc(Cl)ccc34)cc2)CC1
inactive: SK-MEL-2 melanoma 113% | EKVX NSCLC 82.6% | SN12C renal 87.9% | UO-31 renal 78.8% | TK-10 renal 162% | ACHN renal 90.5% | CAKI-1 renal 77.5% | A498 renal 111% | CCRF-CEM leukemia 56.9% | MOLT-4 leukemia 63.1%

O=C(NNc1nc2cc(F)cc(F)c2n2cccc12)c1cccnn1
active: EKVX NSCLC 9.18% | A498 renal 4.83% | CCRF-CEM leukemia 6.41% | MOLT-4 leukemia 7.32%
inactive: SK-MEL-2 melanoma 20.8% | SN12C renal 18.5% | UO-31 renal 15.4% | TK-10 renal 42.4% | ACHN renal 10.3% | CAKI-1 renal 12.4%

C=C(C=O)[C@@H]1CC[C@]2(C(=O)O)CC[C@]3(C)C(CC[C@@H]4[C@@](C)(CCC#N)[C@H](C(=C)C=O)CC[C@]43C)[C@@H]12 (stereo partly drawn)
active: CCRF-CEM leukemia 2.89% | MOLT-4 leukemia 5.55%
inactive: SK-MEL-2 melanoma 61.1% | EKVX NSCLC 100% | SN12C renal 66.4% | UO-31 renal 32.8% | TK-10 renal 128% | ACHN renal 51.8% | CAKI-1 renal 17.8% | A498 renal 96.9%

COc1ccc(/C=N/NC(=O)CSc2nc(-c3cnccn3)cc(-c3cccs3)c2C#N)cc1OC
inactive: SK-MEL-2 melanoma 102% | EKVX NSCLC 85.9% | SN12C renal 91.1% | UO-31 renal 89% | TK-10 renal 123% | ACHN renal 83% | CAKI-1 renal 88.1% | A498 renal 38.2% | CCRF-CEM leukemia 93.9% | MOLT-4 leukemia 90.8%

O=C1CSC(c2cn(-c3ccccc3)nc2-c2ccc(Cl)cc2)N1c1ccccc1 (stereo not drawn)
inactive: SK-MEL-2 melanoma 112% | EKVX NSCLC 98.8% | SN12C renal 114% | UO-31 renal 83.8% | TK-10 renal 118% | ACHN renal 104% | CAKI-1 renal 92.3% | A498 renal 125% | CCRF-CEM leukemia 103% | MOLT-4 leukemia 114%

CSc1ccc(/C(=N/N=C(N)N)c2ccc(Cl)cc2)cc1
active: SK-MEL-2 melanoma -7.8% | SN12C renal 7.12% | CAKI-1 renal 3.83% | A498 renal -21.6%
inactive: EKVX NSCLC 35.1% | UO-31 renal 10.1% | TK-10 renal 51.3% | ACHN renal 15% | CCRF-CEM leukemia 16.1% | MOLT-4 leukemia 13.4%

Cc1ccc(NC(=O)/C=C/c2ccc(OCCCOc3ccc4c(C)cc(=O)oc4c3)cc2)cc1
inactive: SK-MEL-2 melanoma 58% | EKVX NSCLC 83.1% | SN12C renal 73.3% | UO-31 renal 39.6% | TK-10 renal 91.5% | ACHN renal 17.7% | CAKI-1 renal 51% | A498 renal 45.2% | CCRF-CEM leukemia 99.1% | MOLT-4 leukemia 103%

COC(=O)CCCNCCCn1ccc2cc(NCc3cccc(-c4ccccc4)c3C)ccc21
inactive: SK-MEL-2 melanoma 95.6% | EKVX NSCLC 73.6% | SN12C renal 73.4% | UO-31 renal 54.5% | TK-10 renal 115% | ACHN renal 77.8% | CAKI-1 renal 48.4% | A498 renal 16.4% | CCRF-CEM leukemia 33.8% | MOLT-4 leukemia 49.5%

O=C(CSc1nc2ccccc2c(=O)n1CCc1ccccc1)Nc1ccc(S(=O)(=O)Nc2ccc(Cl)nn2)cc1
inactive: SK-MEL-2 melanoma 111% | EKVX NSCLC 86.9% | SN12C renal 94.9% | UO-31 renal 65.1% | TK-10 renal 149% | ACHN renal 90.6% | CAKI-1 renal 75.1% | A498 renal 107% | CCRF-CEM leukemia 99.2% | MOLT-4 leukemia 99.8%

COc1cccc(N2CCN(C3=C(Cl)C(=O)c4ncccc4C3=O)CC2)c1
inactive: SK-MEL-2 melanoma 98.4% | EKVX NSCLC 102% | SN12C renal 95.8% | UO-31 renal 38% | TK-10 renal 126% | CAKI-1 renal 57.8% | A498 renal 104% | MOLT-4 leukemia 18.2%
active: ACHN renal -23.8% | CCRF-CEM leukemia 10%
